Experimental data as given in ChEMBL document CHEMBL3988442, “University of Dundee, Small-Polar-MMV Screening Library” (2021).
About 1,000 (1.4%) of roughly 69,000 compounds showed an effect of 50% or more. What follows is part of a selection rich in strong results, with near analogues and random picks from the rest.

Tested on: Leishmania donovani
Experiment: Leishmania intramacrophage assay
Type: functional, organism-based
Set-up: scale not given: in the data most compounds retested in dose-response had high values

SMILES	Percent Effect (30.3 µM, […])	Percent Effect (30 µM, 30.03 µM)
Cl.Cl.c1cc(COC[C@@H]2CCC[C@@]23CNCCO3)ccn1	–	8.265%
CC(C)N(C)Cc1cncc2c1CCN(Cc1ccoc1)C2.Cl.Cl.Cl	28.71%	–
CC(N)Cc1ccccc1Sc1ccc(O)cc1.CC(N)Cc1ccccc1Sc1ccc(O)cc1.O=C(O)C(=O)O (centres undefined)	78.04%	–
Cc1cccc(CN2C(=O)C[C@H]3[C@@H]2CCN3Cc2nccs2)n1.O=C(O)C(F)(F)F.O=C(O)C(F)(F)F	2.484%	–
Cc1c(C2N3C[C@]4(C)CN2C[C@](C)(C3)C4=O)[nH]c(=O)[nH]c1=O (some centres undefined)	18.9%	–
CC(C)NC(=O)[C@@H]1C[C@H]2NCC[C@H]2O1.Cl	56.79%	–
Cl.O=C(N[C@H]1CN[C@H]2CCCO[C@H]21)c1cscn1	–	25.22%
CCS(=O)(=O)N1CCc2c(COCCN(C)C)cncc2C1.O=C(O)C(F)(F)F.O=C(O)C(F)(F)F	30.88%	–
CCc1ncc(CN(CCc2ccccc2)Cc2cccs2)cn1.O=C(O)CC(O)(CC(=O)O)C(=O)O	-1.419%	–
Cl.NC(CC1CCCCC1)c1ccccc1 (centres undefined)	68.07%	–
O=C(NC1CCC1)[C@H]1C[C@H]2NCCO[C@@H]2C1	13.25%	–
COCC1CC2(CCN(CC3CC3)CC2)CN1Cc1ccccn1.O=C(O)C(F)(F)F.O=C(O)C(F)(F)F (centres undefined)	40.82%	–
Cc1ncc2c(c1-c1noc(-c3cscn3)n1)CCNC2	-9.596%	–
CC(N)Cc1ccccc1Sc1ccccc1.O=C(O)/C=C\C(=O)O (centres undefined)	100.2%	–
Cc1nc(C2(NCc3cccc(F)c3F)CCCCC2)no1	15.79%	–
Cc1ccc(CN2CCC3(CC2)C(=O)Nc2ccccc23)s1.O=C(O)C(F)(F)F	7.529%	–
CC(C)CCN1C[C@@H]2OCCN(c3ncc(F)cn3)[C@@H]2C1.O=C(O)C(F)(F)F	-5.572%	–
CCOc1ccc(-c2cc(CCN)ccc2OC)cc1	-5.145%	–
Cc1ccc(NC(=O)N2CCC(CO)(Nc3ccccc3)CC2)cc1	64.38%	–
O=C(O)C(F)(F)F.O=C(O)C(F)(F)F.c1cncc(OC[C@]23COC[C@H]2CN(C2CCC2)C3)c1	24.17%	–
Fc1cnccc1CN1CCC2(CCNCC2)C1	25.89%	–
Fc1cccnc1O[C@@H]1CN(Cc2ccco2)[C@@H]2CCCO[C@@H]21.O=C(O)C(F)(F)F.O=C(O)C(F)(F)F	0.2133%	–
Fc1cnc(N2CCCC3(CCN(Cc4ccoc4)C3)C2)nc1.O=C(O)C(F)(F)F.O=C(O)C(F)(F)F (centres undefined)	13.62%	–
CCCc1nc2c(c(C)c(C)n2CCN(C)C)c(N)c1CC	99.96%	–
CN(C)c1nccc(N2CCO[C@H]3CN(Cc4ccsc4)C[C@H]32)n1.O=C(O)C(F)(F)F	–	28.84%

SMILES	Percent Effect (30.3 µM, […])	Percent Effect (30 µM, 30.03 µM)
CC(C)N1CC[C@@H]2OC[C@H](C(=O)Nc3cccnc3)C[C@@H]2C1.O=C(O)C(F)(F)F.O=C(O)C(F)(F)F	-12.98%	–
CCN1CCC2(CC1)C(=O)Nc1ccc(C(=O)NC)cc12.O=C(O)C(F)(F)F	1.318%	–
COCCN1CC[C@@H]2CN(Cc3cccnc3OC)C[C@@H]2C1.O=C(O)C(F)(F)F.O=C(O)C(F)(F)F	55.04%	–
Cc1ccc(O[C@@H]2C[C@H]3CN(C(=O)Cc4ccccn4)CCN3C2)cc1.O=C(O)C(F)(F)F.O=C(O)C(F)(F)F	11.94%	–
O=C(O)C(F)(F)F.O=C(O)C(F)(F)F.c1ccc(CN2CCN3C[C@H](Oc4cncnc4)C[C@H]3C2)nc1	2.199%	–
CN(C)c1nccc(N2CCO[C@H]3CN(Cc4ccco4)C[C@H]32)n1	57.89%	–
Cc1cc(CNC2(c3ccccc3)CCCCC2)no1	4.963%	–
O=C(Nc1ccc(F)cc1)N1CCC(CO)(Nc2ccccc2)CC1	1.566%	–
CCCN1CC[C@@H]2OC[C@H](C(=O)Nc3cccnc3)C[C@@H]2C1.O=C(O)C(F)(F)F.O=C(O)C(F)(F)F	21.37%	–
Cc1cc(CN2CC[C@H]3C[C@@H](c4nccs4)O[C@@H]3C2)no1	12.1%	–
Fc1ccccc1CN1C[C@@H]2OCCN(c3ncccn3)[C@@H]2C1	15.52%	–
CNC(C)Cc1ccccc1Sc1ccc(O)cc1.Cl (centres undefined)	66.06%	–
Fc1cnc(N2CCO[C@H]3CN(CC4CCCCC4)C[C@H]32)nc1.O=C(O)C(F)(F)F	-16.59%	–
Cc1cccc(-c2ncc(CNC(C)Cc3ccncc3)cn2)c1 (centres undefined)	-22.9%	–
Cn1ccnc1CN1C[C@@H]2OCCN(c3ncccn3)[C@@H]2C1	50.19%	–
Cc1cccc(CN2C[C@H](OCc3ccccn3)[C@H]3COC[C@H]32)n1.O=C(O)C(F)(F)F.O=C(O)C(F)(F)F	10.8%	–
c1ccc(CN2C[C@@H]3OCCN(CC4CCCO4)[C@@H]3C2)nc1 (some centres undefined)	–	15.57%
Cc1cc(CN2CC[C@@H]3O[C@@H](c4nnc(C)o4)C[C@H]3C2)no1	55.35%	–
O=C(O)C(F)(F)F.O=C(O)C(F)(F)F.O=C(O)C(F)(F)F.c1ccc(CN2C[C@@H]3OCCN(c4ncccn4)[C@@H]3C2)nc1	–	-0.09782%
COCCN1C[C@@H]2COC[C@@H](CC(=O)NCc3cccnc3)[C@@H]2C1.O=C(O)C(F)(F)F.O=C(O)C(F)(F)F	44.79%	–
O=C(Nc1cccnc1)[C@H]1C[C@H]2OCC[C@H]2N(CC2CC2)C1.O=C(O)C(F)(F)F.O=C(O)C(F)(F)F	5.172%	–
Fc1cnc(N2CCCC3(CN(Cc4cccs4)CCO3)C2)nc1.O=C(O)C(F)(F)F (centres undefined)	-13.69%	–
COCC1CC2(CCN(c3cc(OC)ncn3)CC2)CN1C(C)C.O=C(O)C(F)(F)F (centres undefined)	17.84%	–
CN1CCCCC1c1cncc(Cl)n1.Cl (centres undefined)	9.533%	–
